Most compounds without a hit are left out; they make up all but 1.9% or so of the library.
FPR binder: ligands of human FPR, also counter-screen for FPRL1 ligands; inhibition, % (test concentration not listed); AID 440; 24,000 compounds, 0.74% hits; FPR-expressing cells, fluorescent ligand binding, flow cytometry
Target sequence (P21462 whole entry, looked up): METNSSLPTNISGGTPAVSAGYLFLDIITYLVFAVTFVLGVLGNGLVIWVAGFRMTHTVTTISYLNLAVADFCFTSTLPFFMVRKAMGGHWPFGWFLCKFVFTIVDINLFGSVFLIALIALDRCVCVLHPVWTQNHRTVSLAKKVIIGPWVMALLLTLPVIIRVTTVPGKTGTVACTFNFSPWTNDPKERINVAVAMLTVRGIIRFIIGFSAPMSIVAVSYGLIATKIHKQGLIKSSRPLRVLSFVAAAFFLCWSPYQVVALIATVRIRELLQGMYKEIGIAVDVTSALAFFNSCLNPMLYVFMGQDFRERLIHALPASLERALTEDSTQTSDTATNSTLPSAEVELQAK
LNCaP diff act: LNCaP prostate cell differentiation activation; flow cytometry side scatter, 4 d; side scatter shift, % at 10 µM; 24,000 compounds, 0.56% hits;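 active means side scatter shift above 30%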;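 further: androgen-responsive LNCaP prostate cancer cells in charcoal-stripped serum medium; higher shift means more granular cells and more differentiation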
VLA-4 allo ag: allosterically activates the human VLA-4 integrin | Jurkat cells, LDV-FITC binding, flow cytometry | activation, % at 10 µM (by protocol) | 24,000 tested, under 10 active | AID 528;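 active means fluorescent ligand binding to cells raised by more than 40% of the manganese-induced maximum; inconclusive means compound's own fluorescence above 85% of the ligand control signal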
VLA-4 antagonist: inhibitors of LDV-FITC ligand binding to Mn2+-activated human VLA-4 integrin; P13612; Jurkat cells, LDV-FITC binding with Mn2+, flow cytometry; 100% = Mn2+-driven binding gain fully reversed; inhibition, % at 10 µM (by protocol); 24,000 compounds, 0.2% hits; AID 529;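 active means inhibition above 50%; inconclusive means compound itself fluorescent, judged against control cell fluorescence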
FPRL1 binder: ligands of human FPRL1, also counter-screen for FPR ligands. P25090. FPRL1-expressing cells, fluorescent ligand binding inhibition, flow cytometry. inhibition, % (concentration not given with the values). 24,000 compounds, 0.3% hits. AID 441
Target sequence (P25090 whole entry, looked up): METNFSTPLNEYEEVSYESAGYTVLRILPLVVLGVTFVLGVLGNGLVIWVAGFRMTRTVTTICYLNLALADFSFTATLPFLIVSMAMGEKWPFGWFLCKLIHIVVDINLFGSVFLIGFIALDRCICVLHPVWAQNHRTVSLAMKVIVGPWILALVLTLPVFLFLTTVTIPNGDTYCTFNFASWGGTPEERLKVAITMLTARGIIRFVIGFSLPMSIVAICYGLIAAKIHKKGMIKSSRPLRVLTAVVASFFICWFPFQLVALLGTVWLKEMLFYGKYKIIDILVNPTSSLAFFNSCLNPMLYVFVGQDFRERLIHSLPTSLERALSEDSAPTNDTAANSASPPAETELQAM
Jurkat autofluor: compound fluoresces in Jurkat cells, VLA-4 screen interference; fluorescence ratio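 (tested at 10 µM compound in the well)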; 24,000 compounds, 0.61% hits; AID 576; compound autofluorescence, flow cytometry; stronger effect = higher value; 1 = vehicle-only cell background;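 active means fluorescence ratio above 2.44, which is 1 plus 3 SD of all ratios; inconclusive means signal too bright to measure linearly, ratio around 10 or more; inactive means fluorescence ratio below 2.44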;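 further: green fluorescence of cells measured with 488 nm excitation and 530 nm emission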
Large screens that a line does not name were inactive. Unless noted, no stated cut-off is given here; in the data, active means inhibition above about 30%; inconclusive means no clear call, values can overlap the other calls; inactive means below that.

CCOC(=O)N1CCC(NC(=O)C2CCCN(Cc3nc(-c4cccc(Cl)c4)oc3C)C2)CC1 (centres undefined)	VLA-4 allo ag inconclusive, VLA-4 antagonist inconclusive
CN1CCN(CCCNC(=O)c2cc3c(-c4ccc(Cl)cc4)nn(C)c3s2)CC1	LNCaP diff act 57, VLA-4 allo ag inconclusive, VLA-4 antagonist inconclusive
COc1ccc(/C(O)=C2/C(=O)C(=O)N(CCN3CCOCC3)C2c2ccc(C)cc2)cc1 (centres undefined)	FPRL1 binder 31 (no result: LNCaP diff act, VLA-4 allo ag, VLA-4 antagonist, Jurkat autofluor)
COC(=O)c1ccc(C2/C(=C(/O)c3ccc(OC)cc3)C(=O)C(=O)N2Cc2ccco2)cc1 (centres undefined)	FPR binder 38 (no result: LNCaP diff act, VLA-4 allo ag, VLA-4 antagonist, Jurkat autofluor)
CC(C)(C)OC(=O)N1CCC(C(=O)N2CCCCCC2)CC1	LNCaP diff act 31
CCOC(=O)c1[nH]c2ccc(Br)cc2c1NC(=O)CCN1CCC(C(=O)OCC)CC1	none
CCOCCCNC(=O)c1cn(C)c(=O)c2cc(OC)c(OC)cc12	VLA-4 allo ag inconclusive, VLA-4 antagonist inconclusive
Cc1ccc(C)c2[nH]c(=O)c(CN(CCN3CCCC3)C(=O)Nc3cccc(Cl)c3)cc12	LNCaP diff act 73
O=C(NCc1ccccc1)N1CCn2c(nc3ccccc32)C1	none
CCC(C)NC(=O)c1cn(C)c(=O)c2cc(OC)c(OC)cc12 (centres undefined)	LNCaP diff act 37
CCOC(=O)CC(C#N)c1cn(C)c2ccccc12 (centres undefined)	VLA-4 allo ag inconclusive, VLA-4 antagonist inconclusive, Jurkat autofluor 2.8
CC(C)Cc1cc(C(=O)NCc2cccs2)no1	none
COc1cccc(/C=N/n2cncn2)c1OCC#N	none
Cc1cc2nc(C3CCN(CC4COc5ccccc5O4)CC3)[nH]c2cc1C (centres undefined)	none
COc1ccc(C2C(C(=O)c3ccco3)=C(O)C(=O)N2CCOCCO)cc1OC (centres undefined)	none (no result: LNCaP diff act, VLA-4 allo ag, VLA-4 antagonist, Jurkat autofluor)
c1ccc(-c2nc3c4ccccc4nc(N4CCN(c5ccccn5)CC4)n3n2)cc1	none
CCN(CC)CCCNC(=O)c1cc(-c2ccc(Cl)c(Cl)c2)on1	LNCaP diff act 48
Cc1cc(N2CCN(C3CCCC3)CC2)n2c(nc3ccccc32)c1C#N	none
Cc1c(CCC#N)c(N2CCN(C3CCCCC3)CC2)n2c(nc3ccccc32)c1C#N	VLA-4 allo ag inconclusive, VLA-4 antagonist inconclusive, Jurkat autofluor 8.6
O=C(Nc1c2c(nn1-c1ccc(F)cc1)CS(=O)(=O)C2)C12CC3CC(CC(C3)C1)C2	none
O=C(CN1CCN(Cc2ccc3c(c2)OCO3)CC1)N1CCc2[nH]c3ccc(F)cc3c2C1	LNCaP diff act 50.0
Cc1ccc(C2C(C(=O)c3cc4ccccc4o3)=C(O)C(=O)N2CCCN(C)C)cc1 (centres undefined)	none (no result: LNCaP diff act, VLA-4 allo ag, VLA-4 antagonist, Jurkat autofluor)
COc1cccc(/C(O)=C2/C(=O)C(=O)N(Cc3cccnc3)C2c2ccco2)c1 (centres undefined)	FPR binder 34 (no result: LNCaP diff act, VLA-4 allo ag, VLA-4 antagonist, Jurkat autofluor)
COc1ccc(CN(Cc2cc3cc4c(cc3[nH]c2=O)OCO4)C(=O)NC2CCCCC2)cc1	none
Cc1oc(-c2ccc(Cl)cc2)nc1CN1CCCC(C(=O)N2CCc3ccccc32)C1 (centres undefined)	VLA-4 antagonist 59
COc1ccc(C2C(C(=O)c3ccco3)=C(O)C(=O)N2CCc2ccccc2)cc1OC (centres undefined)	FPR binder 80 (no result: LNCaP diff act, VLA-4 allo ag, VLA-4 antagonist, Jurkat autofluor)
O=C(CCCn1c(=O)[nH]c2ccccc2c1=O)NC1CCCCCC1	none
Cc1ccc(S(=O)(=O)Nc2nc3ccccc3nc2NCc2ccco2)cc1	VLA-4 allo ag inconclusive, VLA-4 antagonist inconclusive, Jurkat autofluor 4.83
CCCOC(=O)c1ccc(-c2c(C)noc2-c2ccc(OC)cc2O)o1	none
O=C(c1cccn2c(=O)c3ccc(Cl)cc3nc12)N1CCN(Cc2ccc3c(c2)OCO3)CC1	none
CCOc1cc2[nH]c(=O)n(CC3CCC(C(=O)NCCC(C)C)CC3)c(=O)c2cc1OCC (centres undefined)	VLA-4 antagonist 60
COC(=O)c1oc2ccc(Br)cc2c1NC(=O)CN1CCN(C)CC1	LNCaP diff act 31
CCN1CCN(CCNC(=O)C2CCCN(Cc3nc(-c4cccc(Cl)c4)oc3C)C2)CC1 (centres undefined)	LNCaP diff act 44, VLA-4 allo ag inconclusive, VLA-4 antagonist inconclusive
CCN(CC)CCCNC(=O)c1cc2c(-c3ccc(Cl)cc3)nn(C)c2s1	LNCaP diff act 52, VLA-4 allo ag inconclusive, VLA-4 antagonist inconclusive
CCCOc1ccccc1NC(=O)c1ccc(N)cc1	none
O=C(NCc1ccccn1)c1cc(-n2cnnc2)ccc1Cl	none
CCOc1cc2[nH]c(=O)n(CCCCC(=O)NC3CCCCCC3)c(=O)c2cc1OCC	VLA-4 antagonist 66
COCCCNC(=O)CS(=O)(=O)Cc1nc(-c2cccc(OC)c2)oc1C	none
COc1cccc(-c2nc(CS(=O)(=O)CC(=O)NCCC(C)C)c(C)o2)c1	FPR binder 34
C=CCn1c(CCCNC(=O)CCC)nc2ccccc21	none
CCCCC[C@H](O)/C=C/[C@H]1C=CC(=O)[C@@H]1C/C=C\CCCC(=O)O	VLA-4 allo ag 42
O=C(C1=C(O)C(=O)N(Cc2ccco2)C1c1cccnc1)c1cc2ccccc2o1 (centres undefined)	none (no result: LNCaP diff act, VLA-4 allo ag, VLA-4 antagonist, Jurkat autofluor)
CCCOc1ccc(N)cc1N	VLA-4 allo ag inconclusive, VLA-4 antagonist inconclusive, Jurkat autofluor 7.9
CC(=O)Nc1cc(C(=O)N2CCOCC2)ccc1S(=O)(=O)c1ccc(C)cc1	LNCaP diff act 37, VLA-4 antagonist inconclusive
CCCOC(=O)c1ccc(OCC(O)Cn2c(C)nc3ccccc32)cc1 (centres undefined)	none
COc1cccc2cc(C(=O)C3=C(O)C(=O)N(Cc4ccco4)C3c3cccnc3)oc12 (centres undefined)	FPR binder 34 (no result: LNCaP diff act, VLA-4 allo ag, VLA-4 antagonist, Jurkat autofluor)
CN(c1ccccc1)S(=O)(=O)c1cc(C(=O)N2CCN(c3ccccn3)CC2)ccc1Cl	none
CCCN(CCC)CCNC(=O)C1CCN(Cc2nc(-c3ccc(Cl)cc3)oc2C)CC1	LNCaP diff act 87
CC1CC(C)CN(Cc2nc3c(c(=O)n(C)c(=O)n3C)n2Cc2ccccc2Cl)C1 (centres undefined)	none
CCc1cccc(NC(=O)CN(c2ccc(OC)cc2)S(=O)(=O)c2c(C)n[nH]c2C)c1	VLA-4 antagonist 62
COc1ccc(-c2coc3c(CN4CCCCC4)c(O)c(CN4CCCCC4)c(O)c3c2=O)cc1	LNCaP diff act 36
O=C(c1ccc(CSCc2ccccc2F)o1)N1CCN(c2ccc(N3CCOCC3)nn2)CC1	none
COCCN1C(=O)C(=O)/C(=C(/O)c2cccc(OC)c2)C1c1ccco1 (centres undefined)	none (no result: LNCaP diff act, VLA-4 allo ag, VLA-4 antagonist, Jurkat autofluor)
Cc1ccc(Cn2ccc(NC(=O)c3cc(-c4ccc(Br)cc4)on3)n2)cc1	LNCaP diff act 35
CCOC(=O)N1CCC(Nc2nc3ccccc3n3nnnc23)CC1	VLA-4 allo ag inconclusive, VLA-4 antagonist inconclusive, Jurkat autofluor 7.98
